This note sets out measurements from ChEMBL document CHEMBL3988442, “University of Dundee, Small-Polar-MMV Screening Library” (2021).

Common to all, as to parameters: scale not given: direction of the effect not stated beside the values
Assay [1] has as its target Protein translocase subunit SecA (Escherichia coli (strain K12)) (UniProt P10408). Briefly: Assay to Identify E. coli SecA ATPase Inhibitors. It is filed as functional. Conditions: 30 µM.
In assay [2] the target is T1, Ubiquitin-activating enzyme e1, putative (Leishmania donovani (strain BPK282A1)) (UniProt E9BSI1).
T1 sequence (whole entry): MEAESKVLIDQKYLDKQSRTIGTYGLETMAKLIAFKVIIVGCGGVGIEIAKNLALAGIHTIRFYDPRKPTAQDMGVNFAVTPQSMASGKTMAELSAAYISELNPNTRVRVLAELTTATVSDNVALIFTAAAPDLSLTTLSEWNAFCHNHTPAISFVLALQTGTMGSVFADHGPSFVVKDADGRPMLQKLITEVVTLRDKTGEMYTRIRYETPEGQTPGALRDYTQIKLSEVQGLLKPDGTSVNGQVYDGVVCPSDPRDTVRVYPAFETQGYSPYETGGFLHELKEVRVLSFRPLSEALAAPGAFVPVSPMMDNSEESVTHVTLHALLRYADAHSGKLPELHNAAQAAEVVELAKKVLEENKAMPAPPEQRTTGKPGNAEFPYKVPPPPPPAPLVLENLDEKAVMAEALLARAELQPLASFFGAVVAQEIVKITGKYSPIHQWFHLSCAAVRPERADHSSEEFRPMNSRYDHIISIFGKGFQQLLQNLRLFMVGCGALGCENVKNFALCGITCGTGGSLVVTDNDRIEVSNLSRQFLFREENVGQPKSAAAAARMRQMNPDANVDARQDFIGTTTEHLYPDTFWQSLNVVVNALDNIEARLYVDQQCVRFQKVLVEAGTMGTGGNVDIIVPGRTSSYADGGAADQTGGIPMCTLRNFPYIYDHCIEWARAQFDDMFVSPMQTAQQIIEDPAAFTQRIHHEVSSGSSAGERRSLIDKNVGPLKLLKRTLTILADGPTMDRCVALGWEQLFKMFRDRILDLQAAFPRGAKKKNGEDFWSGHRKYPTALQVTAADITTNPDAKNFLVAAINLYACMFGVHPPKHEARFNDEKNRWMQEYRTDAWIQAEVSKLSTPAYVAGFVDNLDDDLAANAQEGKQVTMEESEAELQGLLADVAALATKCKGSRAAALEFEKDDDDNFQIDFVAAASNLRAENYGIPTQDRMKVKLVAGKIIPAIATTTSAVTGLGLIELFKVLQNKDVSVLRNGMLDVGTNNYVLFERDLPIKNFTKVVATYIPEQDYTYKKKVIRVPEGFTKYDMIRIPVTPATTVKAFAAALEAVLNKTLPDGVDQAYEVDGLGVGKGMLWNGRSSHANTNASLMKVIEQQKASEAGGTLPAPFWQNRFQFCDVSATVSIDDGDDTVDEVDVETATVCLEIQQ
Kind of assay: Leishmania donovani Ubiquitin Activating Enzyme (LdE1). The assay is classed as functional. Conditions: 30 µM.

Assay [3] addresses AMP-activated protein kinase, AMPK (Homo sapiens) (UniProt P54646+O43741+P54619+Q9UGJ0+Q9Y478+Q13131+Q9UGI9). Kind of assay: AMP-dependent Kinase enzyme assay. An in vitro enzyme assay that detects ADP turnover that is directly proportional to AMPK activity. This uses naive AMPK that is activated during the assay with MK-8722. It is filed as functional. The settings on record: 30 µM.

Assay [4] has as its target Sialic acid-binding Ig-like lectin 9 (Homo sapiens) (UniProt Q9Y336). Briefly: Hs-Siglec9 ALPHAscreen SOP 20170721. Conditions: 10 µM.
Another assay relates to Trypanosoma cruzi. Briefly: Trypanosoma cruzi phosphomannomutase and mannose-1-phosphate guanylyltransferase assay. It is filed as functional. The settings on record: 10 µM.
Assay [5] has as its target T2, Arginase-2, mitochondrial (Homo sapiens) (UniProt P78540).
T2 sequence (whole entry): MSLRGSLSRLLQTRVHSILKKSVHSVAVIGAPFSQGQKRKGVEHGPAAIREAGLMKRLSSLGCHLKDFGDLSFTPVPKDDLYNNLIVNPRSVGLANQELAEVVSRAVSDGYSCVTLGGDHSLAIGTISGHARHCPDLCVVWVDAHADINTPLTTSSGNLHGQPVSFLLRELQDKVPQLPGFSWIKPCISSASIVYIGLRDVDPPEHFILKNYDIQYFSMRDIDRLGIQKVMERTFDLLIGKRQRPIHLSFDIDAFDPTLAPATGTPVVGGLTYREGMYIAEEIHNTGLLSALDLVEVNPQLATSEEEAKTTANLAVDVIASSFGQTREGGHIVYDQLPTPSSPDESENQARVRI
Kind of assay: in vitro enzyme assay to detect the production of urea directly proportional to the activity of Arginase II. Also: in the data most compounds retested in dose-response had high values. It is filed as functional. Conditions: 33.3 µM.

Assay [6] concerns the target T3, Proteasome subunit beta (Trypanosoma cruzi) (UniProt O96673).
T3 sequence (whole entry): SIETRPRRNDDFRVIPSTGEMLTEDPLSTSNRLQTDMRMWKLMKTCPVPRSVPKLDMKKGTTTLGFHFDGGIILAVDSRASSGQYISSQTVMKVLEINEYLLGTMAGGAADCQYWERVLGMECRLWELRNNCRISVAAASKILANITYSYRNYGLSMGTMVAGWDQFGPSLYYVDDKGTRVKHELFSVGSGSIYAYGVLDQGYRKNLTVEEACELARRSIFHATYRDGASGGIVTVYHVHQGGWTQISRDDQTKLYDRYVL
Kind of assay: Trypanosoma cruzi proteasome chymotrypsin-like activity (TcProtChymo) assay. Also: in the data most compounds retested in dose-response had high values. Conditions: 9.37 µM. It is filed as functional.

For a further assay, the species on record is Homo sapiens. Kind of assay: To identify inhibition of the IFN signalling (Jak-Stat) pathway via expression of an eGFP reporter gene under the control of an IFN-stimulated response element (ISRE) containing MxA promoter. It is filed as functional. The settings on record: 30 µM.
For assay [7], the target named is T4, Tyrosyl-tRNA synthetase, putative (Trypanosoma cruzi (strain CL Brener)) (UniProt Q4DSP6).
T4 sequence (whole entry): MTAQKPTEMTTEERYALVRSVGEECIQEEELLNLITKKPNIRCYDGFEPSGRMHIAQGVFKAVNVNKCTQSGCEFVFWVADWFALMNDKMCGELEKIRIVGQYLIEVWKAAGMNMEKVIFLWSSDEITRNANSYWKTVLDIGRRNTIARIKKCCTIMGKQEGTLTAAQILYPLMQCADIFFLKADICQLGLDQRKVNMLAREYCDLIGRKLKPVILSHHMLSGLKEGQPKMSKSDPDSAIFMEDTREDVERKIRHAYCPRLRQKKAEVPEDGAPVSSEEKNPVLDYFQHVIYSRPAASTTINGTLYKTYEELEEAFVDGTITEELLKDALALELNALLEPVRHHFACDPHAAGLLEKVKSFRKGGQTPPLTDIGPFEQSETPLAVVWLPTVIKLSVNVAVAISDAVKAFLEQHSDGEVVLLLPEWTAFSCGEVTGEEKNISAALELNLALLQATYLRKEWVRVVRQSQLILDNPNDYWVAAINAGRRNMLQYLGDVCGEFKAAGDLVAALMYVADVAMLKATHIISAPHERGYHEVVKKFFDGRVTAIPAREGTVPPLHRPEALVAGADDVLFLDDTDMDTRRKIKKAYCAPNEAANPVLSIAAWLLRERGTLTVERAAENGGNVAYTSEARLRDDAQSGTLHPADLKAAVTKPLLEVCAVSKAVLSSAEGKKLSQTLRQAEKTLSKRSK
Briefly: Trypanosoma cruzi tyrosyl tRNA synthetase (TcYRS) _High Tyrosine SOP. Also: in the data most compounds retested in dose-response had high values. It is filed as functional. The settings on record: 30 µM.

For assay [8], the target named is T4, Tyrosyl-tRNA synthetase, putative (Trypanosoma cruzi (strain CL Brener)). Kind of assay: Trypanosoma cruzi tyrosyl tRNA synthetase (TcYRS) SOP. The assay is classed as functional. Conditions: 30 µM.
The target of assay [9] is Chromo domain-containing protein 1 (Saccharomyces cerevisiae (strain ATCC 204508 / S288c) (Baker's yeast)) (UniProt P32657). Briefly: ScCHD-1 Enzyme Inhibition Assay. Also: in the data most compounds retested in dose-response had high values. It is filed as functional. The settings on record: 30 µM.
Sequence of Chromo domain-containing protein 1 (Saccharomyces cerevisiae (strain ATCC 204508 / S288c) (Baker's yeast)) (P32657 whole entry, the tested form may be a part): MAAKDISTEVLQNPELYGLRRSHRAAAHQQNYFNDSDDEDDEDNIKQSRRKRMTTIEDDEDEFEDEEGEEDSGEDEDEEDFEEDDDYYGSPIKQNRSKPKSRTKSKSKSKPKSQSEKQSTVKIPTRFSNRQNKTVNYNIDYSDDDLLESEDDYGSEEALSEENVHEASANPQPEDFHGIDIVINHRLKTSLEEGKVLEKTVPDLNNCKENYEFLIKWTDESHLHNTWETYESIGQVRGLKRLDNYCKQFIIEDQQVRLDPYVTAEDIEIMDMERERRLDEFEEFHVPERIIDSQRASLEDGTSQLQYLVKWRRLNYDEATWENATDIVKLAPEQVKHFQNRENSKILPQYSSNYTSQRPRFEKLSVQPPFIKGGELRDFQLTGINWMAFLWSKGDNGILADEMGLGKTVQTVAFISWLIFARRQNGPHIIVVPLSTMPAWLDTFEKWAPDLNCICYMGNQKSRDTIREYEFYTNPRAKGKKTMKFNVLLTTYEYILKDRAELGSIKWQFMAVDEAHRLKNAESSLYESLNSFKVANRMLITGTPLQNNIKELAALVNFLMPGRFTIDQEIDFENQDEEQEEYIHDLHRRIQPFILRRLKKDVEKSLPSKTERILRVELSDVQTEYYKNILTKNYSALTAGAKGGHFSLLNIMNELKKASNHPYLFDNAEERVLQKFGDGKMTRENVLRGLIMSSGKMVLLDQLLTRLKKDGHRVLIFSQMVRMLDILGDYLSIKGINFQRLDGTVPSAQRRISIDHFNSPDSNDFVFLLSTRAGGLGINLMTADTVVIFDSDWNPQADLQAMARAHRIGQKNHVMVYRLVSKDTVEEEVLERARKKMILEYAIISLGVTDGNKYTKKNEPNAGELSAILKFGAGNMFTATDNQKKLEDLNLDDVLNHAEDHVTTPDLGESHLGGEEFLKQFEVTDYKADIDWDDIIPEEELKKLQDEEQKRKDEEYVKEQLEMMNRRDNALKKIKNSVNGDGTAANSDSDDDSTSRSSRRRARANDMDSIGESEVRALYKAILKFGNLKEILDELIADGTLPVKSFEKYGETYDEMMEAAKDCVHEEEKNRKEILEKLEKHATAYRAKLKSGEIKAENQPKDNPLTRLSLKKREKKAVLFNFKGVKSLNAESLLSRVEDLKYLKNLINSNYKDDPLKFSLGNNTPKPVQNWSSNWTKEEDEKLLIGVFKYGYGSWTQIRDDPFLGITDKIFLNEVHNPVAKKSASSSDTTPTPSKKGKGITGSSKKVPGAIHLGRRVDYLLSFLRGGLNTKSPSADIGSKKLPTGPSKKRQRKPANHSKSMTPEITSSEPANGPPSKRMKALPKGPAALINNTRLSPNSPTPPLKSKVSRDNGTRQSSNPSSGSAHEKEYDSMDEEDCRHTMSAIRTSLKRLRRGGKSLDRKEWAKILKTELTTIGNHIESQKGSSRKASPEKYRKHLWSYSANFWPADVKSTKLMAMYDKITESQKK

Molecules are shown by their SMILES. For some of these results: Results with a measured potency or affinity are listed apart.

Sequence of Sialic acid-binding Ig-like lectin 9 (Homo sapiens) (Q9Y336 whole entry): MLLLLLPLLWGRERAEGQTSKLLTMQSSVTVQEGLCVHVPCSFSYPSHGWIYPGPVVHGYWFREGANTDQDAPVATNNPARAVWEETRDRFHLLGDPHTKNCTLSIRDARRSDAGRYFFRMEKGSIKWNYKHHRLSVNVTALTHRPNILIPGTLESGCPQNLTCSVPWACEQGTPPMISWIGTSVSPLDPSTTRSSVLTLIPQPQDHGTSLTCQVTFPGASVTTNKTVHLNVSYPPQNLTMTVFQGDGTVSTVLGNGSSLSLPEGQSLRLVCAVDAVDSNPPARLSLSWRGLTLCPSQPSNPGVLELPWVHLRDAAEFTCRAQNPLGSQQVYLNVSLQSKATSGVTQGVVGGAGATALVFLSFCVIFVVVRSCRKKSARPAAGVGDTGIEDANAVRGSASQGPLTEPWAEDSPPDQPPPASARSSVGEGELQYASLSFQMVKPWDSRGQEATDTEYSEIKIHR
Sequence of Protein translocase subunit SecA (Escherichia coli (strain K12)) (P10408 whole entry): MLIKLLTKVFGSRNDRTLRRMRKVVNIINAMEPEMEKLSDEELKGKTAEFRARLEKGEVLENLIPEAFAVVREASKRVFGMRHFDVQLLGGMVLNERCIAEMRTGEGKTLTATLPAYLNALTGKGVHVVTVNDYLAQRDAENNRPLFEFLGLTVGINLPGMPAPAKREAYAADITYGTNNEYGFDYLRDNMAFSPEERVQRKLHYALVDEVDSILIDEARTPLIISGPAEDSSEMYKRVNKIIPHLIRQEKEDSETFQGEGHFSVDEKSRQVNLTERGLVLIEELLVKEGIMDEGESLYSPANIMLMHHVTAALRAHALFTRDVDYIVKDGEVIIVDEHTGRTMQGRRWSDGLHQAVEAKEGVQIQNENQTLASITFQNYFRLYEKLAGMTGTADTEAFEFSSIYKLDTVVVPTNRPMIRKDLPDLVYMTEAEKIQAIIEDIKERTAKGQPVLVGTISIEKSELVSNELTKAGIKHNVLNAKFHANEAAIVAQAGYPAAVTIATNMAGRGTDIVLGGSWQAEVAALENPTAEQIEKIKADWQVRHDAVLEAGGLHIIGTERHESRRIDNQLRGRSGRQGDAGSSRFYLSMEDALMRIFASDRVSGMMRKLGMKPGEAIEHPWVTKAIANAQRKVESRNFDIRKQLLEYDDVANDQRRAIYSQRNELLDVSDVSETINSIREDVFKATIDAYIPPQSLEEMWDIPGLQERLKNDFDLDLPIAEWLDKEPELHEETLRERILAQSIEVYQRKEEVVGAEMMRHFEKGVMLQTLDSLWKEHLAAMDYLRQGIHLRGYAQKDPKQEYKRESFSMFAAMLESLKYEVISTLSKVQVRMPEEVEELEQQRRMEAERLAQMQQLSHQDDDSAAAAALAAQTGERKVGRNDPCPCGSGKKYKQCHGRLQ

Consider `CCOCC1CN(Cc2ccoc2)Cc2nn(CC3CC3)cc21` (stereo not drawn), for which the Percent Effect was -7.41% in [1]; -2.7% in assay [2]; 4.81% in assay [3]; -1.13% in [4]; -3.52% in the assay with Trypanosoma cruzi; 0% in [5]. Moreover, the Percent Effect is 3.3% in assay [6]; 5.53% in the assay filed under Homo sapiens; -7.92% in assay [7]; 6.1% in assay [8]; 0.75% in assay [9].

Take `CCCNC(=O)Nc1cccc2c1CCN(S(C)(=O)=O)C2`: the Percent Effect in assay [1] is -9.62%; in assay [2], 18.4%; in assay [3] it was -0.671%; in assay [4], 6.12%; in the assay with Trypanosoma cruzi, 4.38%; in assay [5] it was -35.5%. Moreover, the Percent Effect was 6.81% in [6]; -3.94% in the assay listed under Homo sapiens; 3.19% in assay [7]; 18.2% in assay [8]; -1.24% in assay [9].

As to `COc1ccccc1OCCC(=O)N1CCCC1Cn1cc(C)cn1` (stereo not drawn), the Percent Effect in assay [1] was -4.84%; in assay [2] it was 13%; in assay [3] it was 5.75%; in assay [4], 5.19%; with Trypanosoma cruzi, 1.86%; in [5], 3.16%. Further, the Percent Effect is 0.0808% in assay [6]; 7.77% in the assay listed under Homo sapiens; 7.62% in [7]; 18.8% in assay [8]; -6.89% in assay [9].

With `O=C(c1ccc[nH]1)N1CCCC2(CCN(c3ccsc3)C2=O)C1` (stereo not drawn), the Percent Effect is -0.928% in assay [1]; -2.6% in assay [2]; 11.3% in assay [3]; 3.88% in assay [4]; -3.06% in the assay with Trypanosoma cruzi; -5.81% in [5]. Besides, the Percent Effect in assay [6] was 1.57%; in the assay listed under Homo sapiens, 4.99%; in assay [7], -3.17%; in assay [8], -3.85%; in assay [9], -1.57%.

As for `CCc1cc(N2CCCNCC2)n2nc(C)c(C)c2n1`, the Percent Effect was -1.91% in assay [1]; 8% in [2]; 2.19% in [3]; 2.6% in assay [4]; -3.41% in the assay on Trypanosoma cruzi; 3.65% in assay [5]. Besides, the Percent Effect in assay [6] was 16%; in the assay filed under Homo sapiens it was 12.2%; in assay [7] it was 1.64%; in assay [8], 11.1%; in [9] it was -6.23%.

As to `Cc1ccc(CN2CCc3ncnc(-c4cccnc4)c3CC2)o1`, the Percent Effect was -3.48% in assay [1]; -2.67% in [2]; 0.55% in [3]; 8.87% in assay [4]; -0.772% in the assay with Trypanosoma cruzi; -5.91% in assay [5]. The Percent Effect is 8.72% in assay [6]; -10.7% in the assay filed under Homo sapiens; 2.08% in assay [7]; 0% in assay [8]; -3.74% in [9].

Regarding `Cc1nc(C)n(CC2CCCCN2CC(=O)N(C)Cc2ccco2)n1` (stereo not drawn), the Percent Effect was -1.21% in assay [1]; 0% in assay [2]; 13.5% in [3]; 5.38% in assay [4]; 2.45% in the assay on Trypanosoma cruzi; 0.21% in assay [5]. Besides, the Percent Effect in assay [6] is 11.9%; in the assay listed under Homo sapiens, 5.11%; in assay [7], 0%; in [8], -2.35%; in [9], -7.89%.

As for `CN(C)C(=O)CC1CC2(CCN(C(=O)N(C)C)CC2)Oc2ccccc21` (stereo not drawn), the Percent Effect was -2.94% in [1]; 8.11% in [2]; -0.534% in assay [3]; -1.19% in [4]; -4.79% in the assay on Trypanosoma cruzi; 2.73% in assay [5]. Also, the Percent Effect in assay [6] is 9.53%; in the assay filed under Homo sapiens, 4.7%; in assay [7] it was 1.07%; in assay [8], 6.17%; in [9], -4.24%.
